Measured values as given in PubChem BioAssay AID1159580 (chemical genetic matrix, 2015).
In all, about 5,500 compounds went through this assay and about 2,000 (36%) were called active. Inconclusive results (about 18%) are left out. Cut-off read from the data, not from the text of the source: active = normalized growth mostly below about 0.91 (no sharp cut-off); inconclusive = no clear call, values can overlap the other calls; inactive = mostly above about 0.92. This is one part of the list.

Test: chemical genetic growth profiling, strain panel (AID 1159580);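 note: tested at 20 µM; growth read once vehicle control cultures reached saturation at 30 °C; 1 = growth at the plate median or of vehicle wells; lower values mean less growth of the strain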
Details: S. cerevisiae deletion strains, growth OD

Measured: normalized growth

CN1/C(=C/C=C/c2ccc3ccccc3[n+]2C)C=Cc2ccccc21
active: locus YAR019C, strain CDC15, stronger effect = lower value 0.675 | locus YBL105C, strain PKC1, stronger effect = lower value 0.837 | locus YBR136W, strain MEC1, stronger effect = lower value 0.893 | locus YDL017W, strain CDC7, stronger effect = lower value 0.903 | locus YDL101C, strain DUN1, stronger effect = lower value 0.362 | locus YDL132W, strain cdc53, stronger effect = lower value 0.653 | locus YDL214C, strain PRR2, stronger effect = lower value 0.185 | locus YDR052C, strain DBF4, stronger effect = lower value 0.889 | locus YDR054C, strain cdc34, stronger effect = lower value 0.581 | locus YDR477W, strain SNF1, stronger effect = lower value 0.226 | locus YER123W, strain YCK3, stronger effect = lower value 0.204 | locus YER133W, strain GLC7, stronger effect = lower value 0.18 | locus YFL009W, strain cdc4, stronger effect = lower value 0.684 | locus YFL029C, strain CAK1, stronger effect = lower value 0.603 | locus YFR003C, strain YPI1, stronger effect = lower value 0.883 | locus YFR019W, strain FAB1, stronger effect = lower value 0.217 | locus YFR028C, strain CDC14, stronger effect = lower value 0.885 | locus YGR040W, strain KSS1, stronger effect = lower value 0.215 | locus YGR052W, strain FMP48, stronger effect = lower value 0.212 | locus YGR092W, strain DBF2, stronger effect = lower value 0.148 | locus YHR030C, strain SLT2, stronger effect = lower value 0.177 | locus YHR079C, strain IRE1, stronger effect = lower value 0.182 | locus YHR082C, strain KSP1, stronger effect = lower value 0.224 | locus YHR205W, strain SCH9, stronger effect = lower value 0.132 | locus YJL095W, strain BCK1, stronger effect = lower value 0.208 | locus YJL157C, strain FAR1, stronger effect = lower value 0.174 | locus YJR016C, strain ILV3, stronger effect = lower value 0.828 | locus YJR066W, strain TOR1 (second series), stronger effect = lower value 0.196 | locus YJR066W, strain TOR1, stronger effect = lower value 0.197 | locus YKL048C, strain ELM1, stronger effect = lower value 0.291 | locus YKL067W, strain YNK1, stronger effect = lower value 0.162 | locus YKL101W, strain HSL1, stronger effect = lower value 0.199 | locus YKL193C, strain SDS22, stronger effect = lower value 0.655 | locus YKL203C, strain TOR2, stronger effect = lower value 0.209 | locus YLR113W, strain HOG1, stronger effect = lower value 0.29 | locus YLR133W, strain CKI1, stronger effect = lower value 0.341 | locus YLR403W, strain SFP1, stronger effect = lower value 0.0454 | locus YML070W, strain DAK1, stronger effect = lower value 0.209 | locus YMR001C, strain CDC5, stronger effect = lower value 0.816 | locus YMR205C, strain PFK2 (second series), stronger effect = lower value 0.325 | locus YNL006W, strain LST8, stronger effect = lower value 0.793 | locus YNL020C, strain ARK1, stronger effect = lower value 0.243 | locus YNL161W, strain CBK1, stronger effect = lower value 0.658 | locus YNL183C, strain NPR1, stronger effect = lower value 0.197 | locus YNL207W, strain RIO2, stronger effect = lower value 0.528 | locus YNL222W, strain SSU72, stronger effect = lower value 0.708 | locus YNL307C, strain MCK1 (second series), stronger effect = lower value 0.189 | locus YOL136C, strain PFK27, stronger effect = lower value 0.188 | locus YOR061W, strain CKA2, stronger effect = lower value 0.181 | locus YOR119C, strain RIO1, stronger effect = lower value 0.221 | locus YOR231W, strain MKK1, stronger effect = lower value 0.198 | locus YOR329C, strain SCD5, stronger effect = lower value 0.702 | locus YPL031C, strain PHO85, stronger effect = lower value 0.198 | locus YPL153C, strain RAD53, stronger effect = lower value 0.178 | locus YPL204W, strain HRR25, stronger effect = lower value 0.177 | locus YPL209C, strain IPL1, stronger effect = lower value 0.748 | locus YPL256C, strain CLN2, stronger effect = lower value 0.25 | locus YPR025C, strain CCL1, stronger effect = lower value 0.821 | strain NNK1, stronger effect = lower value 0.536 | strain TSCII, stronger effect = lower value 0.604
inactive: locus YBR135W, strain CKS1, stronger effect = lower value 0.901 | locus YBR160W, strain CDC28, stronger effect = lower value 0.919 | locus YDL028C, strain MPS1, stronger effect = lower value 0.928 | locus YDL108W, strain KIN28, stronger effect = lower value 0.912 | locus YDR226W, strain ADK1, stronger effect = lower value 0.961 | locus YIL147C, strain SLN1, stronger effect = lower value 0.905 | locus YPR106W, strain ISR1, stronger effect = lower value 0.929 | locus YPR111W, strain DBF20, stronger effect = lower value 0.902
